This is an account of results in PubChem BioAssay (NCI).

This is part of a sample that, as a whole, favours compounds with a hit. Of some 79,000 tested, about 15% had one in any assay. Values without a mark were called inactive. Active and inactive are the calls of the source. Rule as the data show it: active = growth inhibition above about 70%; inactive = the rest.

One experiment can be described thus: NCI Yeast Anticancer Drug Screen. Data for the wt1 strain (AID 149).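 Also: 0% = growth of vehicle-treated wt1 cultures.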 The following applies: S. cerevisiae wt1 strain (SPY 50644) growth inhibition; at 33.0 µM; stronger effect = higher value. An outline of the steps:
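Each compound is tested on wt1 yeast and the loss of growth versus vehicle gives the inhibition value.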
With `CCO/C=C1\SC(=S)N(c2ccc(OCC)cc2)C1=O`, the growth inhibition is -34%.

Take `COc1cc(OC)c(CSCC(NC(=O)OCC2c3ccccc3-c3ccccc32)C(=O)O)c(OC)c1` (stereo not drawn): the growth inhibition is 96% (active).

Take `COC(=O)c1ccccc1N=NNc1cccc(SC)c1`: the growth inhibition was 90% (active).

Consider `CC1=NN(C(=O)c2ccccc2O)C(=O)/C1=C/c1ccco1`, for which the growth inhibition is 90% (active).

For `COc1ccccc1NC(=O)c1ccc(Cl)cc1`, the growth inhibition is 0%.

As to `CC(C)=CCC/C(C)=C/CN1C(=O)C=CC1=O`, the growth inhibition is 100% (active).

In the case of `O=C1CSC(c2ccccc2)N1c1ccc(-c2ccc(-n3c(-c4ccccc4)nc4ccccc4c3=O)cc2)cc1` (stereo not drawn), the growth inhibition was -19%.

On to `N#CC1OB(O)c2ccccc21` (stereo not drawn), for which the growth inhibition is -4%.

With `O=C(NCCNCCNC(=O)c1cc(-c2ccccc2)nc2ccccc12)c1cc(-c2ccccc2)nc2ccccc12`, the growth inhibition was -2%.

On to `Brc1ccc(B2Nc3ccccc3N2)cc1`, for which the growth inhibition is 31%.

`CCOP(=O)(OCC)/C(C#N)=C/c1cccc(Oc2ccccc2)c1`: the growth inhibition was 96% (active).

Staying with this experiment, now noted: S. cerevisiae wt1 strain (SPY 50644) growth inhibition; at 100.0 µM; stronger effect = higher value.
Turning to `CN(C)CC(CN(C)C)C(=O)/C=C/c1ccc(Cl)cc1Cl`, the growth inhibition was 98% (active).

In the case of `c1ccc2c(c1)ccn2CCc1c[nH]c2ccccc12`, the growth inhibition is 95% (active).

On to `Cc1ccccc1NC(=O)c1c(C)oc2c1C(=O)c1ccccc1C2=O`, for which the growth inhibition was 60%.

Consider `CC(C)OC(=O)NNc1c(Cl)cc(Cl)cc1Cl`, for which the growth inhibition is -5%.

As for `COc1ccc2nc3cccc([N+](=O)[O-])c3c(NCCNCCO)c2c1`, the growth inhibition is 70% (active).

Consider `COc1ccc2c(c1)CCCC(Br)C2=O` (stereo not drawn), for which the growth inhibition is 98% (active).

Turning to `CCC(OC(C)=O)C1CC(C(C)C)CCC1C` (stereo not drawn), the growth inhibition was 44%.

With `O=S(=O)(c1cccc(C(F)(F)F)c1)N1c2ccccc2-n2cccc2C1c1cccnc1` (stereo not drawn), the growth inhibition was 89% (active).

Regarding `c1ccc(-c2cc(C3CO3)c3ccccc3n2)cc1` (stereo not drawn), the growth inhibition was 96% (active).

In the case of `COc1ccc(/C=C2\SC(=S)N(/C=C3\C(=O)N(c4ccccc4)N=C3C)C2=O)cc1OC`, the growth inhibition was 76% (active).

With `CC1=CC(=C(c2ccc(N)c(C)c2)c2ccc(N)c(C)c2)C=CC1=N`, the growth inhibition was 90% (active).

In the case of `CC1C(c2ccccc2)SC(=N)N1C` (stereo not drawn), the growth inhibition was -1%.

In the case of `CC(/C=C/c1ccc([N+](=O)[O-])o1)=N/N1CC(CN2CCOCC2)OC1=O` (stereo not drawn), the growth inhibition is 96% (active).

`C=CC(C)(C)N1C(=O)C(C(C)=O)=C(O)C1Cc1c[nH]c2ccccc12` (stereo not drawn): the growth inhibition is 71% (active).

`O=C1c2cccc3cccc(c23)C(=O)N1CCNCCN1C(=O)c2cccc3cccc(c23)C1=O`: the growth inhibition is 5%.

On to `Cc1ccc([N+](=O)[O-])c2c(NCCC[N+](C)(C)[O-])c3ccccc3nc12`, for which the growth inhibition was 2%.

As for `COC(=O)C(Cc1c[nH]c2ccccc12)N1CN(C)c2ccccc2C1=O` (stereo not drawn), the growth inhibition is 60%.

For `O=C(/N=N/C(=O)Oc1ccccc1)Oc1ccccc1`, the growth inhibition is 37%.

Take `COc1cc([C@@H]2c3cc4c(cc3[C@@H](NC(=O)NO)[C@H]3COC(=O)[C@H]23)OCO4)cc(OC)c1O`: the growth inhibition was 4%.

Consider `CC1(C)CC(=O)C(/C=N/c2nc(-c3ccc(Br)cc3)cs2)=C(O)C1`, for which the growth inhibition is 60%.

On to `CCOC(=O)/C(=C/c1cccc(Cl)c1)N(CC)CC`, for which the growth inhibition was 96% (active).

Take `CC(C)OC(=O)NNc1cccc(Cl)c1`: the growth inhibition was 96% (active).

`CCC(=O)C1=C(O)c2cc(OC)ccc2CC1C(=O)OC` (stereo not drawn): the growth inhibition was 19%.

For the compound `O=S(=O)(NC1CCCC(c2ccccc2)C1)c1ccccc1` (stereo not drawn), the growth inhibition is 50%.

`COc1ccc2nc3cccc([N+](=O)[O-])c3c(NCCCCCC(=O)O)c2c1`: the growth inhibition is 98% (active).

Turning to `CCO/C=C1\SC(=S)N(c2ccc(OCC)cc2)C1=O`, the growth inhibition is -33%.

`COc1cc(OC)c(CSCC(NC(=O)OCC2c3ccccc3-c3ccccc32)C(=O)O)c(OC)c1` (stereo not drawn): the growth inhibition was 99% (active).

Take `COC(=O)c1ccccc1N=NNc1cccc(SC)c1`: the growth inhibition is 88% (active).

Consider `CC1=NN(C(=O)c2ccccc2O)C(=O)/C1=C/c1ccco1`, for which the growth inhibition was 95% (active).

Take `COc1ccccc1NC(=O)c1ccc(Cl)cc1`: the growth inhibition is -1%.

Regarding `CC(C)=CCC/C(C)=C/CN1C(=O)C=CC1=O`, the growth inhibition is 99% (active).

With `O=C1CSC(c2ccccc2)N1c1ccc(-c2ccc(-n3c(-c4ccccc4)nc4ccccc4c3=O)cc2)cc1` (stereo not drawn), the growth inhibition was -7%.

With `N#CC1OB(O)c2ccccc21` (stereo not drawn), the growth inhibition is 0%.

Turning to `O=C(NCCNCCNC(=O)c1cc(-c2ccccc2)nc2ccccc12)c1cc(-c2ccccc2)nc2ccccc12`, the growth inhibition is 6%.

As for `Brc1ccc(B2Nc3ccccc3N2)cc1`, the growth inhibition was 40%.

On to `CCOP(=O)(OCC)/C(C#N)=C/c1cccc(Oc2ccccc2)c1`, for which the growth inhibition was 97% (active).

Another experiment in a line: NCI Yeast Anticancer Drug Screen. Data for the rad50EPP+ strain (AID 151).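 Also: 0% = growth of vehicle-treated control cultures.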 The following applies: S. cerevisiae rad50 mutant strain, at 1.2 µM, stronger effect = higher value. An outline of the steps:
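Vehicle-normalised growth inhibition; rad50EPP+ yeast strain, altered in DNA damage repair, compound-treated.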
As to `CN(C)CC(CN(C)C)C(=O)/C=C/c1ccc(Cl)cc1Cl`, the growth inhibition was -2%.

`c1ccc2c(c1)ccn2CCc1c[nH]c2ccccc12`: the growth inhibition is -33%.

As to `Cc1ccccc1NC(=O)c1c(C)oc2c1C(=O)c1ccccc1C2=O`, the growth inhibition is -8%.

Take `CC(C)OC(=O)NNc1c(Cl)cc(Cl)cc1Cl`: the growth inhibition is 10%.

Consider `COc1ccc2nc3cccc([N+](=O)[O-])c3c(NCCNCCO)c2c1`, for which the growth inhibition was 2%.

`COc1ccc2c(c1)CCCC(Br)C2=O` (stereo not drawn): the growth inhibition was 5%.

In the case of `CCC(OC(C)=O)C1CC(C(C)C)CCC1C` (stereo not drawn), the growth inhibition is 0%.

`O=S(=O)(c1cccc(C(F)(F)F)c1)N1c2ccccc2-n2cccc2C1c1cccnc1` (stereo not drawn): the growth inhibition is -73%.

Turning to `c1ccc(-c2cc(C3CO3)c3ccccc3n2)cc1` (stereo not drawn), the growth inhibition is 2%.

`COc1ccc(/C=C2\SC(=S)N(/C=C3\C(=O)N(c4ccccc4)N=C3C)C2=O)cc1OC`: the growth inhibition was -1%.

On to `CC1=CC(=C(c2ccc(N)c(C)c2)c2ccc(N)c(C)c2)C=CC1=N`, for which the growth inhibition was 8%.

For the compound `CC1C(c2ccccc2)SC(=N)N1C` (stereo not drawn), the growth inhibition is -2%.

Regarding `CC(/C=C/c1ccc([N+](=O)[O-])o1)=N/N1CC(CN2CCOCC2)OC1=O` (stereo not drawn), the growth inhibition is -4%.

`C=CC(C)(C)N1C(=O)C(C(C)=O)=C(O)C1Cc1c[nH]c2ccccc12` (stereo not drawn): the growth inhibition is -1%.

For `O=C1c2cccc3cccc(c23)C(=O)N1CCNCCN1C(=O)c2cccc3cccc(c23)C1=O`, the growth inhibition is -1%.

With `Cc1ccc([N+](=O)[O-])c2c(NCCC[N+](C)(C)[O-])c3ccccc3nc12`, the growth inhibition is -9%.

For `COC(=O)C(Cc1c[nH]c2ccccc12)N1CN(C)c2ccccc2C1=O` (stereo not drawn), the growth inhibition is 9%.

For the compound `O=C(/N=N/C(=O)Oc1ccccc1)Oc1ccccc1`, the growth inhibition was -87%.

Consider `COc1cc([C@@H]2c3cc4c(cc3[C@@H](NC(=O)NO)[C@H]3COC(=O)[C@H]23)OCO4)cc(OC)c1O`, for which the growth inhibition was -2%.

For `CC1(C)CC(=O)C(/C=N/c2nc(-c3ccc(Br)cc3)cs2)=C(O)C1`, the growth inhibition was 5%.

Consider `CCOC(=O)/C(=C/c1cccc(Cl)c1)N(CC)CC`, for which the growth inhibition is 37%.

Take `CC(C)OC(=O)NNc1cccc(Cl)c1`: the growth inhibition is 6%.

Take `CCC(=O)C1=C(O)c2cc(OC)ccc2CC1C(=O)OC` (stereo not drawn): the growth inhibition is 2%.

On to `O=S(=O)(NC1CCCC(c2ccccc2)C1)c1ccccc1` (stereo not drawn), for which the growth inhibition is -1%.

For the compound `COc1ccc2nc3cccc([N+](=O)[O-])c3c(NCCCCCC(=O)O)c2c1`, the growth inhibition is 38%.

In the case of `CCO/C=C1\SC(=S)N(c2ccc(OCC)cc2)C1=O`, the growth inhibition was -38%.

In the case of `COc1cc(OC)c(CSCC(NC(=O)OCC2c3ccccc3-c3ccccc32)C(=O)O)c(OC)c1` (stereo not drawn), the growth inhibition was -2%.

With `COC(=O)c1ccccc1N=NNc1cccc(SC)c1`, the growth inhibition was 9%.

In the case of `CC1=NN(C(=O)c2ccccc2O)C(=O)/C1=C/c1ccco1`, the growth inhibition is 9%.

For the compound `COc1ccccc1NC(=O)c1ccc(Cl)cc1`, the growth inhibition was 7%.

Take `CC(C)=CCC/C(C)=C/CN1C(=O)C=CC1=O`: the growth inhibition is 57%.

For `O=C1CSC(c2ccccc2)N1c1ccc(-c2ccc(-n3c(-c4ccccc4)nc4ccccc4c3=O)cc2)cc1` (stereo not drawn), the growth inhibition is 3%.

As for `N#CC1OB(O)c2ccccc21` (stereo not drawn), the growth inhibition was -2%.

`O=C(NCCNCCNC(=O)c1cc(-c2ccccc2)nc2ccccc12)c1cc(-c2ccccc2)nc2ccccc12`: the growth inhibition is -1%.

As to `Brc1ccc(B2Nc3ccccc3N2)cc1`, the growth inhibition was 10%.

For the compound `CCOP(=O)(OCC)/C(C#N)=C/c1cccc(Oc2ccccc2)c1`, the growth inhibition was 0%.
